Laboratory results: PubChem BioAssay AID1159580 (chemical genetic matrix, 2015)
Several values for one entry are separate records, joined by “and”; a condition that tells them apart may be missing. Identical values can stand only once. Out of some 5,500 compounds screened, about 2,000 (36%) were called active. Inconclusive results (about 18%) are left out. No stated cut-off is given here; in the data, active means normalized growth mostly below about 0.91 (no sharp cut-off); inconclusive means no clear call, values can overlap the other calls; inactive means mostly above about 0.92. Some of the results follow.

Test: chemical genetic growth profiling, strain panel (AID 1159580);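 further: tested at 20 µM; growth read once vehicle control cultures reached saturation at 30 °C; 1 = growth at the plate median or of vehicle wells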
Details: growth OD
[1] = S. cerevisiae deletion strains, locus YBR021W, strain FUR4, stronger effect = lower value
[2] = S. cerevisiae deletion strains, locus YBR229C, strain ROT2, stronger effect = lower value
[3] = S. cerevisiae deletion strains, locus YCL029C, strain bik1, stronger effect = lower value
[4] = S. cerevisiae deletion strains, locus YDL035C, strain GPR1, stronger effect = lower value
[5] = S. cerevisiae deletion strains, locus YDL074C, strain BRE1, stronger effect = lower value
[6] = S. cerevisiae deletion strains, locus YDL101C, strain DUN1, stronger effect = lower value
[7] = S. cerevisiae deletion strains, locus YDL185W, strain tfp1, stronger effect = lower value
[8] = S. cerevisiae deletion strains, locus YDL192W, strain arf1, stronger effect = lower value
[9] = S. cerevisiae deletion strains, locus YDR101C, strain arx1, stronger effect = lower value
[10] = S. cerevisiae deletion strains, locus YDR150W, strain NUM1, stronger effect = lower value
[11] = S. cerevisiae deletion strains, locus YDR162C, strain NBP2, stronger effect = lower value
[12] = S. cerevisiae deletion strains, locus YDR318W, strain mcm21, stronger effect = lower value
[13] = S. cerevisiae deletion strains, locus YDR388W, stronger effect = lower value
[14] = S. cerevisiae deletion strains, locus YDR502C, strain sam2, stronger effect = lower value
[15] = S. cerevisiae deletion strains, locus YEL061C, strain CIN8, stronger effect = lower value
[16] = S. cerevisiae deletion strains, locus YER110C, stronger effect = lower value
[17] = S. cerevisiae deletion strains, locus YER155C, strain BEM2, stronger effect = lower value
[18] = S. cerevisiae deletion strains, locus YER167W, strain BCK2, stronger effect = lower value
[19] = S. cerevisiae deletion strains, locus YGL078C, strain dbp3, stronger effect = lower value
[20] = S. cerevisiae deletion strains, locus YGL086W, strain mad1, stronger effect = lower value
[21] = S. cerevisiae deletion strains, locus YGL248W, strain PDE1, stronger effect = lower value
[22] = S. cerevisiae deletion strains, locus YGR078C, strain PAC10, stronger effect = lower value
[23] = S. cerevisiae deletion strains, locus YGR135W, strain pre9, stronger effect = lower value
[24] = S. cerevisiae deletion strains, locus YGR252W, strain gcn5, stronger effect = lower value
[25] = S. cerevisiae deletion strains, locus YHR030C, strain SLT2, stronger effect = lower value
[26] = S. cerevisiae deletion strains, locus YHR079C, strain IRE1 (second series), stronger effect = lower value
[27] = S. cerevisiae deletion strains, locus YHR079C, strain IRE1, stronger effect = lower value
[28] = S. cerevisiae deletion strains, locus YHR094C, strain hxt1, stronger effect = lower value
[29] = S. cerevisiae deletion strains, locus YHR129C, strain ARP1, stronger effect = lower value
[30] = S. cerevisiae deletion strains, locus YHR200W, strain rpn10, stronger effect = lower value
[31] = S. cerevisiae deletion strains, locus YIL066C, strain RNR3, stronger effect = lower value
[32] = S. cerevisiae deletion strains, locus YIL073C, strain SPO22, stronger effect = lower value
[33] = S. cerevisiae deletion strains, locus YIL125W, strain kgd1, stronger effect = lower value
[34] = S. cerevisiae deletion strains, locus YIR030C, strain dcg1, stronger effect = lower value
[35] = S. cerevisiae deletion strains, locus YJL095W, strain BCK1, stronger effect = lower value
[36] = S. cerevisiae deletion strains, locus YJL134W, strain LCB3, stronger effect = lower value
[37] = S. cerevisiae deletion strains, locus YJL168C, strain set2, stronger effect = lower value
[38] = S. cerevisiae deletion strains, locus YJL187C, strain SWE1 (second series), stronger effect = lower value
[39] = S. cerevisiae deletion strains, locus YJR043C, strain POL32, stronger effect = lower value
[40] = S. cerevisiae deletion strains, locus YJR066W, strain TOR1, stronger effect = lower value
[41] = S. cerevisiae deletion strains, locus YKL009W, strain mrt4, stronger effect = lower value
[42] = S. cerevisiae deletion strains, locus YKL068W, stronger effect = lower value
[43] = S. cerevisiae deletion strains, locus YKL085W, strain MDH1 (second series), stronger effect = lower value
[44] = S. cerevisiae deletion strains, locus YKL085W, strain MDH1, stronger effect = lower value
[45] = S. cerevisiae deletion strains, locus YKR001C, strain vps1, stronger effect = lower value
[46] = S. cerevisiae deletion strains, locus YLR039C, strain RIC1, stronger effect = lower value
[47] = S. cerevisiae deletion strains, locus YLR058C, strain SHM2, stronger effect = lower value
[48] = S. cerevisiae deletion strains, locus YLR102C, strain apc9, stronger effect = lower value
[49] = S. cerevisiae deletion strains, locus YLR113W, strain HOG1, stronger effect = lower value
[50] = S. cerevisiae deletion strains, locus YLR262C, strain YPT6, stronger effect = lower value
[51] = S. cerevisiae deletion strains, locus YLR268W, strain sec22, stronger effect = lower value
[52] = S. cerevisiae deletion strains, locus YLR330W, strain CHS5, stronger effect = lower value
[53] = S. cerevisiae deletion strains, locus YLR342W, strain FKS1 (second series), stronger effect = lower value
[54] = S. cerevisiae deletion strains, locus YLR371W, strain rom2, stronger effect = lower value
[55] = S. cerevisiae deletion strains, locus YLR418C, strain cdc73, stronger effect = lower value
[56] = S. cerevisiae deletion strains, locus YML016C, strain PPZ1, stronger effect = lower value
[57] = S. cerevisiae deletion strains, locus YML032C, strain rad52, stronger effect = lower value
[58] = S. cerevisiae deletion strains, locus YML124C, strain tub3, stronger effect = lower value
[59] = S. cerevisiae deletion strains, locus YMR078C, strain ctf18, stronger effect = lower value
[60] = S. cerevisiae deletion strains, locus YMR223W, strain ubp8, stronger effect = lower value
[61] = S. cerevisiae deletion strains, locus YMR307W, strain GAS1, stronger effect = lower value
[62] = S. cerevisiae deletion strains, locus YNL067W, strain RPL9B, stronger effect = lower value
[63] = S. cerevisiae deletion strains, locus YNL153C, strain GIM3, stronger effect = lower value
[64] = S. cerevisiae deletion strains, locus YNL183C, strain NPR1, stronger effect = lower value
[65] = S. cerevisiae deletion strains, locus YNL233W, strain BNI4, stronger effect = lower value
[66] = S. cerevisiae deletion strains, locus YNL250W, strain rad50, stronger effect = lower value
[67] = S. cerevisiae deletion strains, locus YNL271C, strain bni1, stronger effect = lower value
[68] = S. cerevisiae deletion strains, locus YNL298W, strain CLA4, stronger effect = lower value
[69] = S. cerevisiae deletion strains, locus YNL307C, strain MCK1, stronger effect = lower value
[70] = S. cerevisiae deletion strains, locus YNL322C, strain KRE1, stronger effect = lower value
[71] = S. cerevisiae deletion strains, locus YNR052C, strain pop2, stronger effect = lower value
[72] = S. cerevisiae deletion strains, locus YOL006C, strain TOP1, stronger effect = lower value
[73] = S. cerevisiae deletion strains, locus YOL012C, strain htz1
[74] = S. cerevisiae deletion strains, locus YOL147C, strain pex11, stronger effect = lower value
[75] = S. cerevisiae deletion strains, locus YOR061W, strain CKA2, stronger effect = lower value
[76] = S. cerevisiae deletion strains, locus YOR069W, strain VPS5, stronger effect = lower value
[77] = S. cerevisiae deletion strains, locus YOR136W, strain idh2, stronger effect = lower value
[78] = S. cerevisiae deletion strains, locus YOR144C, strain elg1, stronger effect = lower value
[79] = S. cerevisiae deletion strains, locus YOR184W, strain ser1, stronger effect = lower value
[80] = S. cerevisiae deletion strains, locus YOR231W, strain MKK1, stronger effect = lower value
[81] = S. cerevisiae deletion strains, locus YOR316C, strain cot1, stronger effect = lower value
[82] = S. cerevisiae deletion strains, locus YPL256C, strain CLN2, stronger effect = lower value
[83] = S. cerevisiae deletion strains, locus YPR119W, strain clb2, stronger effect = lower value
[84] = S. cerevisiae deletion strains, locus YPR141C, strain kar3, stronger effect = lower value
[85] = S. cerevisiae deletion strains, locus YPR163C, strain tif3, stronger effect = lower value
[86] = S. cerevisiae deletion strains, locus YPR167C, strain met16, stronger effect = lower value
[87] = S. cerevisiae deletion strains, strain wtn01, stronger effect = lower value

Measured: normalized growth

C[N+]1(C)CCCC(OC(=O)C(O)(c2ccccc2)c2ccccc2)C1 (centres undefined)
inactive: [1] 1.01 | [2] 1.01 | [3] 0.988 | [4] 1.02 | [5] 1.01 | [6] 0.999 | [7] 0.961 | [8] 0.983 | [9] 1 | [10] 1 | [11] 1.01 | [12] 0.976 | [13] 0.997 | [14] 0.989 | [15] 0.999 | [16] 0.968 | [17] 1 | [18] 0.995 | [19] 0.976 | [20] 1.02 | [21] 1 | [22] 1 | [23] 0.937 | [24] 0.936 | [25] 1 and 1.03 | [26] 0.982 | [27] 1.02 | [28] 0.996 | [29] 1 | [30] 0.975 | [31] 1.01 | [32] 0.937 | [33] 0.997 | [34] 0.978 | [35] 0.969 and 1.02 | [36] 1 | [37] 0.998 | [38] 1.01 | [39] 1.03 | [40] 0.986 | [41] 1 | [42] 0.991 | [43] 0.97 | [44] 0.97 | [45] 0.99 | [46] 0.94 | [47] 0.998 | [48] 0.982 | [49] 1.02 | [50] 0.979 | [51] 0.996 | [52] 0.994 | [53] 1.01 | [54] 0.985 | [55] 0.969 | [56] 1 | [57] 0.996 | [58] 0.991 | [59] 0.97 | [60] 0.951 | [61] 1.03 | [62] 0.997 | [63] 1 | [64] 0.983 | [65] 0.997 | [66] 0.962 | [67] 0.981 | [68] 0.968 | [69] 0.981 | [70] 0.99 | [71] 0.975 | [72] 0.969 | [73] 0.94 | [74] 0.993 | [75] 0.999 | [76] 1 | [77] 0.996 | [78] 0.993 | [79] 0.981 | [80] 1.02 | [81] 0.983 | [82] 1.03 | [83] 0.979 | [84] 0.983 | [85] 0.984 | [86] 0.987 | [87] 0.975

O=C1C(=O)c2ccccc2C(O)=C1C1CCC(c2ccc(Cl)cc2)CC1 (centres undefined)
inactive: S. cerevisiae deletion strains, locus YAL013W, strain DEP1, stronger effect = lower value 1.01 | [1] 0.992 | [2] 0.985 | [3] 0.992 | [4] 0.993 | [5] 0.975 | [6] 0.996 | S. cerevisiae deletion strains, locus YDL134C, strain PPH21, stronger effect = lower value 0.983 | [7] 1.01 | [8] 0.997 | [9] 0.991 | [10] 1.01 | [11] 0.997 | [12] 0.98 | [13] 0.981 | [14] 1 | [15] 0.996 | [16] 0.991 | [17] 0.983 | [18] 1.01 | [19] 1 | [20] 0.988 | [21] 0.998 | [22] 0.996 | [23] 0.991 | S. cerevisiae deletion strains, locus YGR229C, strain SMI1, stronger effect = lower value 1 | [24] 0.946 | [25] 0.998 and 1.01 | [26] 0.987 | [27] 1.01 | [28] 0.98 | [29] 0.988 | [30] 0.981 | [31] 0.989 | [32] 0.884 | [33] 0.996 | [34] 0.997 | [35] 0.949 and 1.01 | [36] 0.988 | [37] 0.977 | [38] 0.992 | [39] 1 | [40] 0.963 | S. cerevisiae deletion strains, locus YJR075W, strain HOC1, stronger effect = lower value 0.996 | [41] 0.997 | [42] 0.997 | [43] 0.989 | [44] 0.989 | S. cerevisiae deletion strains, locus YKL190W, strain CNB1, stronger effect = lower value 0.99 | [45] 0.947 | [46] 0.876 | [47] 0.988 | [48] 0.988 | [49] 1.05 | [50] 0.936 | [51] 0.972 | [52] 0.988 | [53] 0.951 | [54] 1 | [55] 0.987 | [56] 0.969 | [57] 1.01 | [58] 0.994 | [59] 0.974 | [60] 0.981 | S. cerevisiae deletion strains, locus YMR263W, strain SAP30, stronger effect = lower value 0.999 | [61] 0.924 | [62] 0.997 | S. cerevisiae deletion strains, locus YNL128W, strain TEP1, stronger effect = lower value 1.01 | [63] 0.989 | [64] 0.977 | [65] 0.987 | [66] 0.997 | [67] 0.991 | [68] 0.996 | [70] 1 | [71] 0.982 | [72] 0.903 | [73] 1.05 | [74] 0.986 | [75] 0.98 | [76] 0.991 | [77] 1 | [78] 0.988 | [79] 0.984 | [80] 1.03 | [81] 0.991 | S. cerevisiae deletion strains, locus YPL055C, strain LGE1, stronger effect = lower value 0.996 | S. cerevisiae deletion strains, locus YPL241C, strain CIN2, stronger effect = lower value 0.997 | [82] 1.03 | [83] 0.984 | [84] 1 | [85] 0.993 | [86] 0.995 | [87] 0.998 | S. cerevisiae strains, strain wild type, stronger effect = lower value 0.999
active: [69] 0.836
